This is part of a sample that, as a whole, favours compounds with a hit. Of some 83,000 tested, about 20% had one in any assay.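 Percent growth is the endpoint: 0 to 100 indicates growth inhibition (40 means 60% inhibition), 0 means no net growth, and negative values indicate cell death.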 Activity calls are given as the source filed them. The calls were made as follows: active = growth percent below 10; inactive = the rest.

The values that follow come from PubChem BioAssay (NCI).

The experiment relates to K-562 leukemia. Briefly: NCI-60 one-dose screen, 48 h (100 = growth as untreated, 0 = no growth, -100 = all killed). To be noted: 10 µM unless noted.
As to `S=c1[nH]nc(CSc2ncnc3c2c(-c2ccccc2)cn3-c2ccc(Cl)cc2)o1`, the growth is 92.3% (inactive).

Regarding `COc1c(Cl)cc(Cl)cc1Cl`, the growth is 96.2% (inactive).

As for `COc1ccc(-c2nn(-c3ccccc3)cc2/C=C/C(=O)OCc2cn(-c3ccc(F)c(Cl)c3)nn2)cc1`, the growth was 69.7% (inactive).

`COc1ccc2c(c1)C(=O)/C(=C/c1cccc(OCC(=O)Nc3nc4c(s3)CCCC4)c1)O2`: the growth is -46.8% (active).

For the compound `CCN(CC)CC(C)Nc1ccc([N+](=O)[O-])c2sc3ccccc3c(=O)c12` (stereo unspecified), the growth was -14.2% (active).

For the compound `Cc1nn(-c2ccccc2)c2nc(C)n(-c3ccc(Br)cc3)c(=O)c12`, the growth was 9.29% (active).

Consider `OC(c1cc(-c2ccccc2)nc2ccc(Cl)cc12)C1CCCCN1` (stereo unspecified), for which the growth is -18.4% (active).

As to `COc1ccc(S(=O)(=O)NCCNc2nccc(-c3c(-c4cccc([N+](=O)[O-])c4)nc4sccn34)n2)cc1`, the growth is 76.1% (inactive).

In the case of `COc1ccc(Cl)cc1Nc1nc(C(F)(F)F)ccc1C(=O)N/N=C/c1cccnc1`, the growth is 36.1% (inactive).

For `COc1ccc(-c2nn(-c3ccccc3)cc2/C=C2\SC(=O)NC2=O)cc1`, the growth is 86.7% (inactive).

Turning to `Cc1ccc2c(c1)C(=O)c1c-2c(OCCCN(C)C)nc2ccccc12`, the growth was -59.4% (active).

As for `Cc1ccc(-c2nc(/C=N/Nc3cc(C)nc4ccc(Br)cc34)c(C)o2)cc1`, the growth is -33.2% (active).

As for `CCCCNP1(NCCCC)=NP(NCCCC)(NCCCC)=NP(NCCCC)(NCCCC)=NP(NCCCC)(NCCCC)=N1`, the growth was -26.4% (active).

For the compound `COc1ccc(-n2cc(-c3ccccc3)c3c(SCC(=O)N/N=C/c4ccc([N+](=O)[O-])cc4)ncnc32)cc1`, the growth was 110% (inactive).

For the compound `Nc1cccc(-c2nc3sccn3c2-c2ccnc(NCCCNS(=O)(=O)c3ccc(C(F)(F)F)cc3)n2)c1`, the growth was 8.49% (active).

`CCN(CC)CC(O)c1cc(-c2ccc(Cl)cc2)nc2c(C)c(Cl)ccc12` (stereo unspecified): the growth was -75.3% (active).

With `O=C1/C(=C/c2ccc(F)cc2)CN(C(=O)CCN2CCC(=NO)CC2)C/C1=C\c1ccc(F)cc1`, the growth was 5.22% (active).

As to `CC(C)C1=C[C@@]23CC[C@@H]4[C@](C)(CCC[C@@]4(C)C(=O)OCC#CCN4CCCC4)[C@H]2C[C@@H]1[C@H]1C(=O)OC(=O)[C@H]13`, the growth was 68.5% (inactive).

Consider `Cc1ccc2c(c1)C(=O)/C(=C/c1ccc(OCC(=O)c3ccccc3)cc1)O2`, for which the growth was 106% (inactive).

In the case of `Cc1ccc2c(c1)n([O-])c1cc(Cl)ccc1[n+]2=O`, the growth is 78.8% (inactive).

Take `COc1ccccc1/C=C(/C(=O)c1ccccc1)c1ccccc1`: the growth was 86.6% (inactive).

For the compound `COc1nc2c(cc1S(=O)(=O)c1ccccc1)CCc1c-2cnn1-c1ccc(Cl)cc1`, the growth is 97.2% (inactive).

Consider `CNc1cc2nc3cc(NC)c(C)cc3cc2cc1C`, for which the growth was 21.1% (inactive).

Turning to `Nc1c(C(=O)Nc2ccccc2)sc2nc3c(cc12)CN(CCc1ccccc1)CC3`, the growth is 82.2% (inactive).

In the case of `CC(C)[C@@H]1CC[C@]2(C(=O)NCCCCN=C(N)N)CC[C@]3(C)[C@H](CC[C@@H]4[C@@]5(C)CCC(=O)C(C)(C)[C@@H]5CC[C@]43C)[C@@H]12`, the growth was 24.6% (inactive).

Turning to `CCOC(=O)c1cnc2ccc(Br)cc2c1Nc1cccc(S(=O)(=O)NC)c1`, the growth is 100% (inactive).
